The test relates to HCoV-OC43. More on the design: species or system RD; HTS, protection from HCoV-OC43 induced cell death, luminescent cell viability (CellCounting-Lite 2.0), inhibition rate. The settings on record: 24 h post infection, 1 h compound pre-incubation, 10 µM, inhibitor.

Structures can show the parent of a compound that is named as a salt. Where two headings read alike, the source gives them in different places. The whole screen tested about 3,300 compounds, of which about 60 (2%) showed an effect of 50% or more. For the sample, strong results were picked, then their nearest neighbours and some compounds at random.

Take `C=C1[C@@H](C)[C@H]2[C@H](Cc3ccccc3)NC(=O)[C@]23OC(=O)/C=C/[C@H](O)CCC[C@@H](C)C/C=C/[C@H]3[C@@H]1O` [Cytochalasin B]: the “OC43 Inhibition rate” value came to 63%.

As to `CC(C)(O)[C@@H]1CC[C@](C)([C@H]2[C@@H](O)C[C@@]3(C)[C@@H]4C[C@H](O)[C@H]5C(C)(C)[C@@H](O)CC[C@@]56C[C@@]46CC[C@]23C)O1` [Cycloastragenol], the “OC43 Inhibition rate” value is listed as 0.7%.

For the compound `COc1cc2c(cc1OC)-c1cc3ccc4c(c3c(=O)n1CC2)OCO4` [8-Oxoepiberberine], the “OC43 Inhibition rate” value is on record as 10.1%.

Turning to `CC(=O)N[C@H](C(=O)O)C(C)C` [Acetylvaline], the “OC43 Inhibition rate” value was -0.2%.

Consider `CC(C)=CCc1c(O)ccc(-c2coc3cc(O)cc(O)c3c2=O)c1O` [Licoisoflavone A], for which the “OC43 Inhibition rate” value was 59.7%.

`CC(C)=CCc1c(-c2ccc(O)cc2O)oc2c(CC=C(C)C)c(O)cc(O)c2c1=O` [Mulberrin]: the “OC43 Inhibition rate” value is on record as 51.7%.

Regarding `CC(C)=CCc1c(O)cc(O)c2c(=O)c(-c3ccc(O)cc3)coc12` [Lupiwighteone], the “OC43 Inhibition rate” value turned out to be 63.3%.

Take `O=C(O)c1ccncc1` [Isonicotinic acid]: the “OC43 Inhibition rate” value stood at -0.2%.

Consider `CC1=CC(=O)[C@@H]2C[C@H]1C2(C)C` [Verbenone], for which the “OC43 Inhibition rate” value came out at -0.2%.

As for `Cn1cnc2c(ncn2[C@@H]2O[C@H](CO)[C@@H](O)[C@H]2O)c1=O` [1-Methylinosine], the “OC43 Inhibition rate” value worked out at 0.1%.

As for `C=C[C@H]1CN2CC[C@@]3(C(=O)Nc4ccccc43)[C@@H]2C[C@@H]1/C(=C\OC)C(=O)OC` [Isocorynoxeine], the “OC43 Inhibition rate” value amounted to -0.3%.

On to `CCC/C=C1\OC(=O)C2=C1CC[C@@H](O)[C@H]2O` [Senkyunolide H], for which the “OC43 Inhibition rate” value is reported as -0.5%.

Take `CC(=O)c1cc2c(CO)cc(O)cc2oc1=O` [Armillarisin A]: the “OC43 Inhibition rate” value is on record as -0.4%.

As to `COc1cc(O)cc2oc(-c3ccc(O)c(O)c3)c(O)c(=O)c12` [Azaleatin], the “OC43 Inhibition rate” value turned out to be 7.4%.

Take `CCCCCCCCCC(=O)N[C@@H](Cc1c[nH]c2ccccc12)C(=O)N[C@H](CC(N)=O)C(=O)N[C@@H](CC(=O)O)C(=O)N[C@@H]1C(=O)NCC(=O)N[C@@H](CCCN)C(=O)N[C@@H](CC(=O)O)C(=O)N[C@H](C)C(=O)N[C@@H](CC(=O)O)C(=O)NCC(=O)N[C@H](CO)C(=O)N[C@@H]([C@H](C)CC(=O)O)C(=O)N[C@@H](CC(=O)c2ccccc2N)C(=O)O[C@@H]1C` [Daptomycin]: the “OC43 Inhibition rate” value is reported as 62.7%.

With `CC(=O)O[C@H]1C[C@@]2(C)[C@@H](C[C@@H](O)[C@H]3[C@@]4(C)CC[C@@H](O)[C@@H](C)[C@@H]4CC[C@@]32C)/C1=C(\CCC=C(C)C)C(=O)O` [Fusidic acid (sodium salt)], the “OC43 Inhibition rate” value is 1.2%.

With `C[C@@H](O)CO` [(R)-(-)-1,2-Propanediol], the “OC43 Inhibition rate” value is -0.2%.

As for `C[C@]12CC[C@@H](O)C[C@H]1CC[C@@H]1[C@@H]2[C@@H](O)C[C@@]2(C)[C@H]1CC[C@]2(O)C(=O)CO` [Tetrahydrocortisol], the “OC43 Inhibition rate” value is recorded as -0.2%.

As for `O=c1c(-c2ccc(O)cc2)coc2cc(O)cc(O)c12` [Genistein], the “OC43 Inhibition rate” value is recorded as 6.8%.

As for `O=c1c2c3c(ccc2cc2n1CCc1cc4c(cc1-2)OCO4)OCO3` [8-Oxocoptisine], the “OC43 Inhibition rate” value is -0.2%.

Consider `CC1(C)CCC[C@]2(C)[C@H]3CCO[C@]3(C)CC[C@@H]12` [Ambroxide], for which the “OC43 Inhibition rate” value is -0.5%.

Consider `CC(C)=CCc1cc(-c2coc3cc(O)cc(O)c3c2=O)cc(O)c1O` [Glycyrrhisoflavone], for which the “OC43 Inhibition rate” value is 2.1%.

For the compound `OC[C@H]1O[C@@H](Oc2cc(/C=C/c3cc(O)cc(O)c3)ccc2O)[C@H](O)[C@@H](O)[C@@H]1O` [Piceatannol 3'-O-glucoside], the “OC43 Inhibition rate” value was 2%.

Take `NCCCCNCCCN` [Spermidine]: for the setting “OC43 Inhibition rate, 24 h”, the “OC43 Inhibition rate” value is recorded as -0.8%.

Turning to `CCCCC1OC(=O)C2=CCCCC21` (centres unmarked) [Sedanolide], the “OC43 Inhibition rate” value is -0.1%.

For the compound `CCC(C)(C)C(=O)O[C@H]1C[C@@H](C)C=C2C=C[C@H](C)[C@H](CC[C@@H](O)C[C@@H](O)CC(=O)O)[C@H]21` [Simvastatin acid (ammonium)], the “OC43 Inhibition rate” value amounted to 5%.

For the compound `CCC/C=C\C=C\CCCCCCCCCO` [Bombykol], the “OC43 Inhibition rate” value is 1.1%.

For `NCC(O)c1ccccc1` (centres unmarked) [2-Amino-1-phenylethanol], the “OC43 Inhibition rate” value is reported as 0%.

On to `CC(C)=CCc1cc(-c2coc3cc(O)ccc3c2=O)ccc1O` [Neobavaisoflavone], for which the “OC43 Inhibition rate” value is listed as 18.1%.

Take `CC(C)=CCc1c(O)cc(O)c2c(=O)cc(-c3ccc(O)cc3)oc12` [Licoflavone C]: the “OC43 Inhibition rate” value is recorded as 7.3%.

As for `COc1ccc2c(c1OC)CN(C)c1c-2ccc2cc3c(cc12)OCO3` [Dihydrochelerythrine], the “OC43 Inhibition rate” value came out at 1.4%.

For `CC(C)=CCC[C@](C)(O)[C@@H]1CC=C(C)CC1` [Levomenol], the “OC43 Inhibition rate” value (OC43 Inhibition rate, 24 h) worked out at -0.7%.

As to `CC(C)=CCc1c(O)cc(O)c2c(=O)c(O[C@@H]3O[C@@H](C)[C@H](O)[C@@H](O)[C@H]3O)c(-c3ccc(O)cc3)oc12` [IKarisoside A], the “OC43 Inhibition rate” value was 14.9%.

On to `Nc1ncnc2c1ncn2[C@H]1C[C@H](O)[C@@H](CO)O1` [2'-Deoxyadenosine monohydrate], for which the “OC43 Inhibition rate” value (OC43 Inhibition rate, 24 h) is recorded as -2.3%.

For the compound `C[C@@H]1[C@H](O)[C@@H](C)/C=C/C=C/C=C/C=C/C=C/C=C/C=C/[C@H](O[C@@H]2O[C@H](C)[C@@H](O)[C@H](N)[C@@H]2O)C[C@@H]2O[C@](O)(C[C@@H](O)C[C@@H](O)[C@H](O)CC[C@@H](O)C[C@@H](O)CC(=O)O[C@H]1C)C[C@H](O)[C@H]2C(=O)O` [amphotericin B], the “OC43 Inhibition rate” value is listed as 103.7%.

For `CCC/C=C1\OC(=O)C2=C1CC[C@H]1[C@H]3C=C4C(=O)O/C(=C\CCC)[C@@]4(CC3)[C@@H]21` [Levistolide A], the “OC43 Inhibition rate” value turned out to be 77.4%.

`COc1ccc(-c2oc3c(CC=C(C)C)c(O)cc(O)c3c(=O)c2O)cc1` [Icaritin]: the “OC43 Inhibition rate” value is on record as 0.1%.

Take `O=C(O)C(CO)c1ccccc1` (centres unmarked) [Tropic acid]: the “OC43 Inhibition rate” value is given as 0.5%.

Take `COc1nccc(N)n1` [2-O-Methylcytosine]: the “OC43 Inhibition rate” value is 0.2%.

As to `O=C(O)c1ccc(O)cc1` [4-Hydroxybenzoic acid], the “OC43 Inhibition rate” value is 0.1%.

Regarding `COc1ccc(-c2oc3c(CC=C(C)C)c(O)cc(O)c3c(=O)c2O[C@@H]2O[C@@H](C)[C@H](O)[C@@H](O)[C@H]2O[C@@H]2O[C@@H](C)[C@H](O)[C@@H](O)[C@H]2O)cc1` [2''-O-Rhamnosylicariside II], the “OC43 Inhibition rate” value is on record as 0.3%.

For `C=C1C(=O)O[C@H]2C[C@@H](C)[C@@H]3CCC(=O)[C@@]3(C)[C@@H](OC(C)=O)[C@H]12` [Ergolide], the “OC43 Inhibition rate” value was 10.6%.

On to `O=c1cc(-c2ccccc2)oc2ccccc12` [Flavone], for which the “OC43 Inhibition rate” value was 0.3%.

On to `O=S(=O)(O)CCO` [Isethionic acid sodium salt], for which the “OC43 Inhibition rate” value was -0.5%.

For the compound `O=C(O)c1ccccc1` [Benzoic acid], the “OC43 Inhibition rate” value was determined as -0.2%.

In the case of `Nc1ncnc2c1ncn2[C@@H]1C[C@H](CO)[C@@H](O)[C@H]1O` [Aristeromycin], the “OC43 Inhibition rate” value came to 53.9%.

For the compound `COc1ccc(-c2oc3c(CC=C(C)C)c(O[C@@H]4O[C@H](CO)[C@@H](O)[C@H](O)[C@H]4O)cc(O)c3c(=O)c2O[C@@H]2O[C@@H](C)[C@H](O)[C@@H](O)[C@H]2O[C@@H]2OC[C@@H](O)[C@H](O)[C@H]2O)cc1` [Epimedin B], the “OC43 Inhibition rate” value is 1%.

Regarding `C=C1[C@@H](O)[C@]2(O)OC[C@]34[C@H]2[C@@]2(C)[C@H](O)C(=O)C=C(C)[C@@H]2C[C@H]3OC(=O)[C@H](O)[C@@]14O` [Eurycomanone], the “OC43 Inhibition rate” value was 54.5%.

On to `O=C(CC(=O)c1ccccc1)c1ccccc1` [DBM, dibenzoylmethane], for which the “OC43 Inhibition rate” value is 102.9%.

On to `CC(C)=CCC[C@](C)(O[C@@H]1O[C@H](CO)[C@@H](O)[C@H](O)[C@H]1O)[C@H]1CC[C@]2(C)[C@@H]1[C@H](O)C[C@@H]1[C@@]3(C)CC[C@H](O)C(C)(C)[C@@H]3[C@@H](O[C@@H]3O[C@H](CO)[C@@H](O)[C@H](O)[C@H]3O[C@@H]3OC[C@@H](O)[C@H](O)[C@H]3O)C[C@]12C` [Notoginsenoside R1], for which the “OC43 Inhibition rate” value was 0.5%.

For the compound `COC(=O)C1=CO[C@@H](O[C@@H]2O[C@H](CO)[C@@H](O)[C@H](O)[C@H]2O)[C@@H]2[C@@]3(C)O[C@H]3[C@@H](O)[C@]12O` [Sesamoside], the “OC43 Inhibition rate” value was -1.2%.

With `C[C@H]1[C@H](C)CC[C@]2(C)CC[C@]3(C)C(=CC[C@@H]4[C@@]5(C)CC[C@@H](O)[C@](C)(C(=O)O)[C@@H]5CC[C@]43C)[C@H]12` [β-Boswellic acid], the “OC43 Inhibition rate” value was -0.2%.

Turning to `COc1ccc([C@H]2OC[C@H]3[C@@H]2CO[C@@H]3c2ccc(OC)c(OC)c2)cc1OC` [Pinoresinol dimethyl ether], for the setting “OC43 Inhibition rate, 24 h”, the “OC43 Inhibition rate” value is on record as 1.1%.

For `N[C@H](C(=O)O)[C@@H]1CC(Cl)=NO1` [Acivicin (hydrochloride)], the “OC43 Inhibition rate” value stood at 61.6%.

With `O=c1cc(-c2ccccc2)oc2c(O)c(O)ccc12` [7,8-Dihydroxyflavone], the “OC43 Inhibition rate” value worked out at 0.2%.

In the case of `CC(C)(O)[C@H]1CC[C@@](C)([C@H]2[C@@H](O)C[C@@]3(C)[C@@H]4C[C@H](O)[C@H]5C(C)(C)[C@@H](O)CC[C@@]56C[C@@]46CC[C@]23C)O1` [Cyclogalegenin], the “OC43 Inhibition rate” value is 8.4%.
